From article PMC7862700, “An all-to-all approach to the identification of sequence-specific readers for epigenetic DNA modifications on cytosine” come the findings set out here.

Test in all cases: DAPPL (digital affinity profiling via proximity ligation, sequencing); 10 mM Tris-HCl pH 7.5, 50 mM NaCl, 1 mM DTT, 4% glycerol, room temperature, 30 min; GST-TFs on glutathione beads, 16-mer random dsDNA library, 0.1% formaldehyde crosslink after washing; high values mean tight binding
Common to all, as to conditions: protein: recombinant; tags: N-terminal GST; dsDNA, one strand shown

For one test, the target named is T1, FLI1 (Homo sapiens, UniProt Q01543 1-452).
T1 sequence: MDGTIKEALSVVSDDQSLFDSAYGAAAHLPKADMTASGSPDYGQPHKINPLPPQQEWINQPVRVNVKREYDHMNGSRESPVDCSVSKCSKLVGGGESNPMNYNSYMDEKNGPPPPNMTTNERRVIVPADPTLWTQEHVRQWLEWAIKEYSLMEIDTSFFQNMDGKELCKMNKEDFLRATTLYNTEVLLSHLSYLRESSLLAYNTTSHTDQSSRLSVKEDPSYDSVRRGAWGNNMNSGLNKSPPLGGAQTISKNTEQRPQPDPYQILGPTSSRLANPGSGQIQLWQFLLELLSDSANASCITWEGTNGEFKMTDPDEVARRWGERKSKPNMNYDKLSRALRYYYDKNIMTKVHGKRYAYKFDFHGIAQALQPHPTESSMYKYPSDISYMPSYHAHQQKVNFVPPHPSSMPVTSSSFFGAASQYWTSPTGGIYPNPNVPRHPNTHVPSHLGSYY
Summed up:
(§1)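 Human transcription factors were made in yeast as GST fusions, captured on glutathione beads and barcoded with DNA. With a tag-only sample included, the pool was incubated with 200 nmole of a random double-stranded 16-mer DNA library in Tris/NaCl/DTT/glycerol buffer at room temperature for 30 min, then crosslinked with 0.1% formaldehyde after washing, ligated by proximity, amplified and sequenced. For binding signal, each hexamer's read frequency for a factor is divided by its frequency for the tag-only sample.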

The target in the next test is T2, ELK1 (Homo sapiens, UniProt P19419 1-428).
T2 sequence: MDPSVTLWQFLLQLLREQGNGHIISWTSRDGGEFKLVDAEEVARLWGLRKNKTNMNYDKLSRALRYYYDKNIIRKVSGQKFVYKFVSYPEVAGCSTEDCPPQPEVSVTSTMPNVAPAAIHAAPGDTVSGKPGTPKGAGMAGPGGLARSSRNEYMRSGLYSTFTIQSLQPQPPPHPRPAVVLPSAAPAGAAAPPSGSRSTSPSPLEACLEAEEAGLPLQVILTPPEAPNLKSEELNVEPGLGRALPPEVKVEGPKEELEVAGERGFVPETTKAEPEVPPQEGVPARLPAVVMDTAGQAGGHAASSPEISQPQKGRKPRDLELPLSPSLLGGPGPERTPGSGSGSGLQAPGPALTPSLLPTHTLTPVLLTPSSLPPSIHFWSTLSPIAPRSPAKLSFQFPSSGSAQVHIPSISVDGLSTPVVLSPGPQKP
Summed up: as §1

The next test deals with T3, GABPA (Homo sapiens, UniProt Q06546 1-454).
T3 sequence: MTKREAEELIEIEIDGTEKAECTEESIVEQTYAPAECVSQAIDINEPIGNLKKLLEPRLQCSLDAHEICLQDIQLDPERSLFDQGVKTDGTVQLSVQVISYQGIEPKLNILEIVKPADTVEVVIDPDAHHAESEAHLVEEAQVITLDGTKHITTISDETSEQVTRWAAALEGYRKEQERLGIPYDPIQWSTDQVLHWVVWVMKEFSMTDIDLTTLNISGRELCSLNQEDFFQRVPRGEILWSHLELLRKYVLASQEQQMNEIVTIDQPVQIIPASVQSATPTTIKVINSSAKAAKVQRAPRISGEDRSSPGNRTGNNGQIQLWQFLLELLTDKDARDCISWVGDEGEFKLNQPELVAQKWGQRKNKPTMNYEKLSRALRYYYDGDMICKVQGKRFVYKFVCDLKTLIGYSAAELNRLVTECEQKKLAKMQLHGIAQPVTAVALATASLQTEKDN
Summed up: as §1

A further test has as its target T4, ERG (Homo sapiens, UniProt P11308 1-479).
T4 sequence: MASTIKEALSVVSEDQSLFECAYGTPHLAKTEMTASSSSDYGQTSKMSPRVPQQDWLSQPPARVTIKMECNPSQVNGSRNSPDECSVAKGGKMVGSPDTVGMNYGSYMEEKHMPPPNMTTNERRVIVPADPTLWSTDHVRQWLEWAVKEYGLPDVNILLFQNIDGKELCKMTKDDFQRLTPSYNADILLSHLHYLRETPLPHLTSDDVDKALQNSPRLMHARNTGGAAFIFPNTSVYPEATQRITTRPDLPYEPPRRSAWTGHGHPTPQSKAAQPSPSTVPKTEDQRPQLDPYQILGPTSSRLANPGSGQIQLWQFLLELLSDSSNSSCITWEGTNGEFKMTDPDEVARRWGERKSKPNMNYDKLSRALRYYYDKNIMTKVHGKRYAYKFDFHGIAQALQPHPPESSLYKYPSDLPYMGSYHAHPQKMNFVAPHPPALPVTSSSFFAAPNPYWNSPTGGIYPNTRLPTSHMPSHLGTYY
Summed up: as §1

For a further test, the target named is ELF1 (Homo sapiens, UniProt P32519 1-619). Summed up:
as §1

Another test concerns the target T5, EHF (Homo sapiens, UniProt Q9NZC4 1-300).
T5 sequence: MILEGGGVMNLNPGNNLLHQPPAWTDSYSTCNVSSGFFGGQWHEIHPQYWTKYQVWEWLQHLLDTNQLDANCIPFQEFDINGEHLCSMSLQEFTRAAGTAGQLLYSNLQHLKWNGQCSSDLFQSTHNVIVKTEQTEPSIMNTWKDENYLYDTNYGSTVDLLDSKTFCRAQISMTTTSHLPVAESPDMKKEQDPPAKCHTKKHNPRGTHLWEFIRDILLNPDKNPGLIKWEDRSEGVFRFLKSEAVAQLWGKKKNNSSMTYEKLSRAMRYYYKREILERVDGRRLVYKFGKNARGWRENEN
The procedure, abridged:
as §1

Another test concerns the target SPI1 (Homo sapiens, UniProt P17947 1-270). Summed up: as §1
A further test addresses SPIB (Homo sapiens, UniProt Q01892 1-262). Summed up:
as §1

For a further test, the target named is T6, ELK3 (Homo sapiens, UniProt P41970 1-407).
T6 sequence: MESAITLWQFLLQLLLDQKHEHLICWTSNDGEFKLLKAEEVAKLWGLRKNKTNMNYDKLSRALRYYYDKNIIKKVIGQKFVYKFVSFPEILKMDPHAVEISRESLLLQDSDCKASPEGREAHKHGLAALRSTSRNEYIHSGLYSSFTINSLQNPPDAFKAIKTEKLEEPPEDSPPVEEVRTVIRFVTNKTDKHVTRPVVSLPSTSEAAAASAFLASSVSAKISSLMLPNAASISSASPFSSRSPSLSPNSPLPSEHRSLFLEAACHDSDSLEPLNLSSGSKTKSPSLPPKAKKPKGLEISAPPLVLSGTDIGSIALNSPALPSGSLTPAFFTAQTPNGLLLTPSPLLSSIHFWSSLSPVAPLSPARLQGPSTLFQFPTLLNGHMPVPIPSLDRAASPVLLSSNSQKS
Summed up: as §1

The target in a further test is T7, FEV (Homo sapiens, UniProt Q99581 1-238).
T7 sequence: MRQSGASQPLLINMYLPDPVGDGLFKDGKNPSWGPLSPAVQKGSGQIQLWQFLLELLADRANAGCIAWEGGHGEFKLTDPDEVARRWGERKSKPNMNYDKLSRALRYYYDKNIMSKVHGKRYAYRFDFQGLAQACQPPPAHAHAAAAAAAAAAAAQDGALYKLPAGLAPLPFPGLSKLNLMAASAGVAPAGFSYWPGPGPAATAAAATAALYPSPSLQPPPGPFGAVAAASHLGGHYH
The procedure, abridged:
as §1

The target in a further test is ETV5 (Homo sapiens, UniProt P41161 1-510). Summed up: as §1
For another test, the target named is T8, SPIC (Homo sapiens, UniProt Q8N5J4 1-248).
T8 sequence: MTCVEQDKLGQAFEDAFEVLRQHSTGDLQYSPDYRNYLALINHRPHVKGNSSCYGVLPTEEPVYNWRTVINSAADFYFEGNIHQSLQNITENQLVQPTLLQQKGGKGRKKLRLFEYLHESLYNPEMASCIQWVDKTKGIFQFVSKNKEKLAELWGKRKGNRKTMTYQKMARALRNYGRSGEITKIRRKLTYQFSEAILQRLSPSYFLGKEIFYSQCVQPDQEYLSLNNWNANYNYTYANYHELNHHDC
The procedure, abridged: as §1

The next test addresses ELF4 (Homo sapiens, UniProt Q99607 1-663). Summed up:
as §1

A further test addresses T9, ELK4 (Homo sapiens, UniProt P28324-2 1-405).
T9 sequence: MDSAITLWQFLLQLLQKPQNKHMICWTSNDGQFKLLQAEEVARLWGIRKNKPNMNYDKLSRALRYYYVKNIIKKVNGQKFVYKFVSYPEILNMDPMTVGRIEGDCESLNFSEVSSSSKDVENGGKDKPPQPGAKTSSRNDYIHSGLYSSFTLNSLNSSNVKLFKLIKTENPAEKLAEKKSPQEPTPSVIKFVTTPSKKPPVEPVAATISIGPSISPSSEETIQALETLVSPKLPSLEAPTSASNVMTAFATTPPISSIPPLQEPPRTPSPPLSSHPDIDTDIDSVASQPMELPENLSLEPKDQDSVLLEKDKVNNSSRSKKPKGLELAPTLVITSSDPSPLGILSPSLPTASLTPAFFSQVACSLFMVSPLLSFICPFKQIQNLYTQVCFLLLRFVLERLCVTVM
Summed up:
as §1

In another test the target is T10, ELF3 (Homo sapiens, UniProt P78545 1-371).
T10 sequence: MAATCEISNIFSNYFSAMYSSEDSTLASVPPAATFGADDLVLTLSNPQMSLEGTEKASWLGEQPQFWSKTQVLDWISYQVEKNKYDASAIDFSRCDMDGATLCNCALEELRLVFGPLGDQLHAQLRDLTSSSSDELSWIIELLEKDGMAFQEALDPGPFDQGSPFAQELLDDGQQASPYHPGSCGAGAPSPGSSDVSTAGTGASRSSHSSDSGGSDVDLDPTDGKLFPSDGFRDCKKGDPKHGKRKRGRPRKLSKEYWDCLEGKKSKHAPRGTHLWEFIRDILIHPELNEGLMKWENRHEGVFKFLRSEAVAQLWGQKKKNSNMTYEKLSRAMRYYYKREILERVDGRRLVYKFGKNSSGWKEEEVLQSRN
The procedure, abridged: as §1

Another test deals with CRX (Homo sapiens, UniProt O43186 1-299). Summed up:
as §1

For a further test, the target named is ETV1 (Homo sapiens, UniProt P50549 1-477). Summed up:
as §1

Sequence of ELF4 (Q99607 whole entry): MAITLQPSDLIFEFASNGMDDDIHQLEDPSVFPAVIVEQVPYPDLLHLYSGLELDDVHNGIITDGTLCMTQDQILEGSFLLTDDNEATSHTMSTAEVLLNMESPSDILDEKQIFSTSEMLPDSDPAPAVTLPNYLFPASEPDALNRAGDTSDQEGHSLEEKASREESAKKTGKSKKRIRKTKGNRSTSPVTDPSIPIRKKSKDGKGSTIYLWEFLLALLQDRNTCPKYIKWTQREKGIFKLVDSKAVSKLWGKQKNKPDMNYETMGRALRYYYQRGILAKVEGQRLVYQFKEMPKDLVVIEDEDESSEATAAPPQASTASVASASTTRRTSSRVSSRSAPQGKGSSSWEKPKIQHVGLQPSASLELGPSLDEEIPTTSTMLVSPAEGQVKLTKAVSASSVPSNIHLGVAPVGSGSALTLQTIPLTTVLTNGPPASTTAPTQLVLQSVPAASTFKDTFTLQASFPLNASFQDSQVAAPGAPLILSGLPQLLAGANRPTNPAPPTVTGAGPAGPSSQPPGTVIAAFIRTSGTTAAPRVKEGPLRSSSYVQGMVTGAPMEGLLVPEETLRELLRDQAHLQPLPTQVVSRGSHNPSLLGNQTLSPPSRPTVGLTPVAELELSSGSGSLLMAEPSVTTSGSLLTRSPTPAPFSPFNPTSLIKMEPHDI
Sequence of CRX (O43186 whole entry): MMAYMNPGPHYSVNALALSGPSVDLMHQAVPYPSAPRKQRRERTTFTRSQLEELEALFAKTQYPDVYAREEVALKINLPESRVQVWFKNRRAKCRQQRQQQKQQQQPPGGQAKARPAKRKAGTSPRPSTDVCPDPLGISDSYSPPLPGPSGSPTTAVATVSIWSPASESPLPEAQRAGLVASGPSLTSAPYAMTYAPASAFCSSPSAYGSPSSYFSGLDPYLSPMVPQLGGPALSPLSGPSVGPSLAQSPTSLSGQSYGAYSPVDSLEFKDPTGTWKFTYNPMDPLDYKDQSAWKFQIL
Sequence of ETV5 (P41161 whole entry): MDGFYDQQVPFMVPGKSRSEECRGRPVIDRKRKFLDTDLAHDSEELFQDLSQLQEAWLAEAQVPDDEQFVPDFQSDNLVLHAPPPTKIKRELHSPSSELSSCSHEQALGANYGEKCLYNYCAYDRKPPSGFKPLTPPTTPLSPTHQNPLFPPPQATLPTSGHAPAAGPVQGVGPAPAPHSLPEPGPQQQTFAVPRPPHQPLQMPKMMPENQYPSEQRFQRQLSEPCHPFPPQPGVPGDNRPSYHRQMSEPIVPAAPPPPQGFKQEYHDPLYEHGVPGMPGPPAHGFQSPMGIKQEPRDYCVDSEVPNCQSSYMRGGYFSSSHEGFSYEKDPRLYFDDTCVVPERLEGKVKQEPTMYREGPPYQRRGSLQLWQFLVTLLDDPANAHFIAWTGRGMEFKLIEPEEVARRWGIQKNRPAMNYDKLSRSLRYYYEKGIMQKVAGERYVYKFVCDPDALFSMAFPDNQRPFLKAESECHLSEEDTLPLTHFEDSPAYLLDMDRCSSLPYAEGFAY
Sequence of SPIB (Q01892 whole entry): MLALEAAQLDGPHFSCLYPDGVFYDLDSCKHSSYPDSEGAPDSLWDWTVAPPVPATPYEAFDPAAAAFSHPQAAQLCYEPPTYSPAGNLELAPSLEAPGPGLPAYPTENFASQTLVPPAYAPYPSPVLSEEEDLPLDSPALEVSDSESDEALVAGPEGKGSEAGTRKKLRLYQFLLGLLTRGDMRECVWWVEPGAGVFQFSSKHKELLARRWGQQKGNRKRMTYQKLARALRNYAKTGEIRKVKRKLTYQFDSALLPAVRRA
Sequence of ETV1 (P50549 whole entry): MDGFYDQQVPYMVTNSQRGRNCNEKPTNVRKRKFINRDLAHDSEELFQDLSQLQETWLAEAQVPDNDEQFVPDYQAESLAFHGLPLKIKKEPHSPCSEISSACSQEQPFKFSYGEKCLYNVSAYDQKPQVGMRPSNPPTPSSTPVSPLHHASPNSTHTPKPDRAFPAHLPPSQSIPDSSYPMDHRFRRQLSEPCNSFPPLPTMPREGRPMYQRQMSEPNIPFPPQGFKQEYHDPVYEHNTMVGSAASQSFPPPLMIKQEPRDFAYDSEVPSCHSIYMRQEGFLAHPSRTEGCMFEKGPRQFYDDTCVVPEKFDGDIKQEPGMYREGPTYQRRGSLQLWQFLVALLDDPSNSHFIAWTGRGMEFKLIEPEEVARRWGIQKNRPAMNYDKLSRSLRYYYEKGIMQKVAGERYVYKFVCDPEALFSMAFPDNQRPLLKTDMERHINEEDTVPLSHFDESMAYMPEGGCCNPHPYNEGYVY
Sequence of ELF1 (P32519 whole entry): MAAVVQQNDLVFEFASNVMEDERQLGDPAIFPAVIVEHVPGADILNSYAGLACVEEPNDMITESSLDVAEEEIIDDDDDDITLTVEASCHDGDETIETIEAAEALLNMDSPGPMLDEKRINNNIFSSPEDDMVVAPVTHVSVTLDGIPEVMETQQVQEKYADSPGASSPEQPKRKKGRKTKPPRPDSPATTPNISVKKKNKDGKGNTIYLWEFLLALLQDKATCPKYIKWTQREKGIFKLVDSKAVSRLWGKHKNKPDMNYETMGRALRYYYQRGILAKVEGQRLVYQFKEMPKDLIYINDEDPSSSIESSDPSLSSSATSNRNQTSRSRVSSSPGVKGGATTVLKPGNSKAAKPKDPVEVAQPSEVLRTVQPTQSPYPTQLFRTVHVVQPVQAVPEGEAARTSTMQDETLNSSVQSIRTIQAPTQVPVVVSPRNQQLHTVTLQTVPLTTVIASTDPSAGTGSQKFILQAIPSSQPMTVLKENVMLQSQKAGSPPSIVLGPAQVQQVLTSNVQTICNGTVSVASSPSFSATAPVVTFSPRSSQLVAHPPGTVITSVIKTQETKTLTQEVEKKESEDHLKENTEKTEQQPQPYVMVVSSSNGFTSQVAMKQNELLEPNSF

With ATGTTG, the binding signal with FLI1 is 1.31 fold enrichment (6-mer frequency, TF over GST control); with ELK1, 1.26 fold enrichment (6-mer frequency, TF over GST control); with GABPA, 1.22 fold enrichment (6-mer frequency, TF over GST control); with ERG it was 1.26 fold enrichment (6-mer frequency, TF over GST control); with ELF1, 1.35 fold enrichment (6-mer frequency, TF over GST control); with EHF, 1.21 fold enrichment (6-mer frequency, TF over GST control). Also, the binding signal is 1.3 fold enrichment (6-mer frequency, TF over GST control) with SPI1; 1.18 fold enrichment (6-mer frequency, TF over GST control) in the test with SPIB; 1.21 fold enrichment (6-mer frequency, TF over GST control) with ELK3; 1.21 fold enrichment (6-mer frequency, TF over GST control) with FEV; 1.3 fold enrichment (6-mer frequency, TF over GST control) in the test with ETV5; 1.1 fold enrichment (6-mer frequency, TF over GST control) with SPIC. For the same sequence, the binding signal in the test with ELF4 is 1.2 fold enrichment (6-mer frequency, TF over GST control); with ELK4, 1.25 fold enrichment (6-mer frequency, TF over GST control); in the test with ELF3, 1.11 fold enrichment (6-mer frequency, TF over GST control); with CRX it was 1.04 fold enrichment (6-mer frequency, TF over GST control); with ETV1, 1.32 fold enrichment (6-mer frequency, TF over GST control).
